{"source": "PubChem BioAssay (NCATS)", "note": "Results filed as inconclusive are left out. Entries that show only a call come without a potency. The source made the active and inactive calls. Calls come from the whole dose curve; as a rule, active = well fitted cell-killing curve with a large enough effect; inconclusive = small, poorly fitted or top-dose-only effect; inactive = flat fitted curve, though single readings scatter. Potency is the fitted concentration of half-maximal effect."}
{"assay": "qHTS of pediatric cancer cell lines to identify multiple opportunities for drug repurposing: Primary screen for DAOY cells (AID 1347090); note: nearly all actives have a fitted effect of over 55% in size", "settings": "DAOY medulloblastoma viability, CellTiter-Glo luminescence, 48 h; series mostly up to 46 µM", "text": "Drug repurposing or repositioning has been offered as a strategy for drug development in oncology programs. This approach has special potential for childhood cancers and other rare or orphan diseases, where the expected return on new drug development has been a disincentive to pharmaceuticals.\nIn this project we exploit the poly-pharmacology of drugs to discover new indications via phenotypic screening of a panel of 19 well-characterized cell lines derived from solid tumors seen in children and adolescents. The goal is to identify approved drugs with previously unrecognized anticancer properties that has the potential to reveal new mechanisms and biological processes involved in carcinogenesis or drug resistance. We employed a titration-based paradigm (quantitative high-throughput screening or qHTS), where all compounds were tested at multiple concentrations for their effect on cell viability. Concentration-response curves (CRCs) were derived directly from the primary screen, and both potency and efficacy values were used to identify compounds with robust bioactivity profiles. We screened the NIH Chemical Genomics Center (NCGC) Pharmaceutical Collection (NPC) and Mechanism Interrogation Plate (MIPE) small molecule collections of approved and investigational compounds against these cell lines; and measured metabolically active cells after 48 hours of compound treatment as a proxy for cell viability.\nAssay Submitter: Nathalia J. Martinez, National Center for Advancing Translational Sciences, National Institutes of Health, Rockville, MD, USA; email: natalia.martinez@nih.gov\n[1] Shen, M et al. Quantitative high-throughput phenotypic screening of pediatric cancer cell lines identifies multiple opportunities for drug repurposing. Oncotarget 2017 Dec 19;9(4):4758-4772. PMID 29435139.\nThe cells were obtained from University of North Carolina (UNC), Pediatric Preclinical Testing Program (PPT), and Coriell Institute (CI).\nqHTS cell viability assay:\nCells were assayed in growth media at a density of 500-1,000 cells/well. Five microliters of cells were dispensed into 1,536-well, white, solid-bottom, TC-treated plates (Greiner Bio One) using a multidrop dispenser and incubated at 37 degrees C, 5% CO2, under a humidified atmosphere for 5 hours. Twenty-three nanoliters of compounds and controls (neutral control DMSO or positive control bortezomib at final concentration of 2.3 µM) were subsequently transferred by Kalypsys pintool. For primary screens, the MIPE collection was tested at 11-point dilutions (final concentrations range from 0.78 nM to 46 µM) and the NPC collection at 8-point dilutions (final concentrations range from 0.59 nM to 46 µM). Compounds tested in follow-up screens were assayed at 11-point dilutions. Cells were incubated for 48 hours, followed by addition of 3 uL of CellTiter-Glo (Promega). After a 15 min incubation at room temperature, samples were analyzed for luminescence intensity using a ViewLux High-throughput CCD imager equipped with clear filters."}
{"compound": "Cc1c[nH]c(C=C2C(=O)Nc3ccccc32)c1CCC(=O)O", "Potency": "inactive"}
{"compound": "CC(C)(C)COc1ccc(-n2cc(C(=O)O)cn2)cc1C#N", "Potency": "inactive"}
{"compound": "Clc1ccc(Cn2c(CN3CCCC3)nc3ccccc32)cc1", "Potency": "inactive"}
{"compound": "N#CC1(c2ccc(NC(=O)c3cccnc3NCc3ccncc3)cc2)CCCC1", "Potency": "inactive"}
{"compound": "Cc1[nH]c(C=C2C(=O)Nc3ccc(S(=O)(=O)Cc4c(Cl)cccc4Cl)cc32)c(C)c1C(=O)N1CCC[C@H]1CN1CCCC1", "Potency": "inactive"}
{"compound": "CCCCCN(C)CCC(O)(P(=O)(O)O)P(=O)(O)O", "Potency": "inactive"}
{"compound": "CCN(CC)CCOC(=O)c1ccc(N)cc1", "Potency": "inactive"}
{"compound": "C[C@H](NC(=O)c1sccc1OCc1ccc(Cl)cc1)c1ccccc1", "Potency": "18.7 µM (active)"}
{"compound": "COc1cc2ncnc(Nc3ccc(F)c(Cl)c3)c2cc1OCCCN1CCOCC1", "Potency": "4.29 µM (active)"}
{"compound": "CC(=Cc1ccccc1)C=C1SC(=S)N(CC(=O)O)C1=O", "Potency": "inactive"}
{"compound": "O=C(O)c1cc(O)c2c(c1)C(=O)c1cccc(O)c1C2=O", "Potency": "inactive"}
{"compound": "O=C1NCC2(CCN(CCc3ccccc3)CC2)O1", "Potency": "inactive"}
{"compound": "CCCCC1C(=O)N(c2ccccc2)N(c2ccccc2)C1=O", "Potency": "inactive"}
{"compound": "CN1CCN(CCOc2cc(OC3CCOCC3)c3c(Nc4c(Cl)ccc5c4OCO5)ncnc3c2)CC1", "Potency": "18.7 µM (active)"}
{"compound": "O=C(O)C=Cc1ccc(O)c(O)c1", "Potency": "7.43 µM (active)"}
{"compound": "N[C@H](CSC(c1ccccc1)(c1ccccc1)c1ccccc1)C(=O)O", "Potency": "18.7 µM (active)"}
{"compound": "Nc1ncnc2c1ncn2[C@@H]1O[C@@H](CO)[C@H](O)[C@H]1O", "Potency": "inactive"}
{"compound": "NC(CO)(CO)CCc1ccc(Sc2cccc(OCc3ccccc3)c2)cc1Cl", "Potency": "23.5 µM (active)"}
{"compound": "Clc1ccc(-c2nc3sccn3c2C=NOCc2ccc(Cl)c(Cl)c2)cc1", "Potency": "inactive"}
{"compound": "CC(C)(Cc1ccc2ccccc2c1)NC[C@@H](O)COc1cccc(Cl)c1C#N", "Potency": "inactive"}
{"compound": "COc1cc(NC(=O)c2ccc(-c3ccc(Cl)cc3)o2)cc(OC)c1", "Potency": "2.96 µM (active)"}
{"compound": "CC(C)C(C)C=CC(C)C1CCC2C3=CC=C4CC(O)CCC4(C)C3CCC21C", "note": "(stereo not given)", "Potency": "inactive"}
{"compound": "O=C1c2ccccc2-[n+]2ccc3c([nH]c4ccccc43)c21", "Potency": "2.96 µM (active)"}
{"compound": "CC(C)(C)NC(=O)Nc1cccc(Nc2ncc(F)c(NC(C)(C)CO)n2)c1", "Potency": "inactive"}
{"compound": "NS(=O)(=O)c1cccc2c1C(=O)c1cccc(O)c1C2=O", "Potency": "0.935 µM (active)"}
{"compound": "O=C1NC(=O)C(=Cc2ccc3c(c2)OC(F)(F)O3)S1", "Potency": "23.5 µM (active)"}
{"compound": "CCN1CCC[C@H]1CNC(=O)c1cc(S(N)(=O)=O)ccc1OC", "Potency": "inactive"}
{"compound": "NC[C@@H]1O[C@@H](O[C@H]2[C@@H](O)[C@H](O[C@@H]3[C@@H](O)[C@@H](N)C[C@H](N)[C@H]3O[C@H]3O[C@H](CN)[C@@H](O)[C@@H](O)[C@H]3N)O[C@H]2CO)[C@H](N)[C@@H](O)[C@@H]1O", "Potency": "inactive"}
{"compound": "CCN(CC)C(=O)c1ccc(O)c(OC)c1", "Potency": "inactive"}
{"compound": "Cc1nc(N)sc1-c1ccnc(Nc2ccc(N3CCOCC3)cc2)n1", "Potency": "18.7 µM (active)"}
{"compound": "COc1ccc(-c2coc3cc(O)ccc3c2=O)cc1", "Potency": "inactive"}
{"compound": "O=C(O)c1ccccc1C(=O)Nc1ccc(-c2ccccc2)cc1", "Potency": "inactive"}
{"compound": "NC(=O)NN=Cc1ccc([N+](=O)[O-])o1", "Potency": "inactive"}
{"compound": "CC=CC(=O)N(CC)c1ccccc1C", "Potency": "inactive"}
{"compound": "CCOC(=O)O[C@]1(C(=O)OCCl)CC[C@@H]2[C@H]3CCC4=CC(=O)C=C[C@]4(C)[C@@H]3[C@@H](O)C[C@@]21C", "Potency": "inactive"}
{"compound": "Nc1nc(F)nc2c1ncn2[C@@H]1O[C@H](COP(=O)(O)O)[C@@H](O)[C@H]1O", "Potency": "4.69 µM (active)"}
{"compound": "c1ccc2c(Cc3c[nH]c4ccccc34)c[nH]c2c1", "Potency": "3.72 µM (active)"}
{"compound": "O=C(Nc1c(Cl)cncc1Cl)c1ccc(OC(F)F)c(OCC2CC2)c1", "Potency": "inactive"}
{"compound": "O=c1cc(-c2ccccc2)oc2cc(O)cc(O)c12", "Potency": "inactive"}
{"compound": "CN(C)Cc1cccc(N=C(c2ccccc2)c2c(O)[nH]c3cc(C(=O)N(C)C)ccc23)c1", "Potency": "2.96 µM (active)"}
